Screening data as filed in PubChem.
This is a sample that favours compounds with a hit; in the whole collection about 1.2% have one here.
Mtb betalactam: beta-lactam sensitization of Mtb H37Rv | M. tuberculosis H37Rv growth with meropenem, percent inhibition | 330,000 tested, 0.27% active | AID 434955 | inhibition, % at 25 µM; call rule not given here;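 further: growth measured after seven days incubation then overnight dye step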
RecA intein inh: inhibitors of M. tuberculosis RecA intein splicing; AID 2221; inhibition, % (no concentration beside the values); P9WHJ3; cell-free RecA intein splicing, fluorescence; 290,000 tested, 0.75% active; in the data active means inhibition above about 30%; inconclusive means no clear call, values can overlap the other calls
CCHF vOTU inh-1: CCHFV vOTU protease inhibition; 370,000 tested, 0.55% active; inhibition, % at 11.5 µM; Pep-AMC fluorescence; AID 651958
Rv3671c inh: inhibits the M. tuberculosis serine protease Rv3671c | AID 2606 | inhibition, % at 5.96 µM | P9WHR9 | 320,000 tested, 0.048% active; in the data active means inhibition above about 38%;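 further: extracellular domain of Rv3671c used as enzyme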
Target sequence (P9WHR9 whole entry, looked up, the tested form may be a part): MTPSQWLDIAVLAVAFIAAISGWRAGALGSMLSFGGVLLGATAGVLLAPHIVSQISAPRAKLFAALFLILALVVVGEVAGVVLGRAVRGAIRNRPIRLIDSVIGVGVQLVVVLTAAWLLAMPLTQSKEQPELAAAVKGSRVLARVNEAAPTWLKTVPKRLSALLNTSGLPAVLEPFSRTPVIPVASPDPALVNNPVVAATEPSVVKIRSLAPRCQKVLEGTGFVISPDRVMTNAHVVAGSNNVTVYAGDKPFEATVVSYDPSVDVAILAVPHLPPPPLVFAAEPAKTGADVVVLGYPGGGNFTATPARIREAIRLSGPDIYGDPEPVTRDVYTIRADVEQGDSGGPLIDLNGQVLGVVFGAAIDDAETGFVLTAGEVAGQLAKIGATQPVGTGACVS
Mtb UGM inh: blocks M. tuberculosis UGM enzyme; P9WIQ1; purified UGM, fluorescence polarization probe displacement; inhibition, % at 10 µM; 320,000 tested, 0.06% active; AID 504406; in the data active means inhibition above about 10%, passing the limit was not always enough; inconclusive means no clear call, values can overlap the other calls
CCHF vOTU inh-2: CCHFV vOTU protease inhibition, confirmation. 1,900 tested, 17% active. shares compounds with CCHF vOTU inh-1. Recombinant CCHFV vOTU, Pep-AMC fluorescence. inhibition, % at 11.5 µM. AID 686976
Numbers stand for hits; i = inactive; ? = inconclusive; nt = no result shown. Unless noted, no stated cut-off is given here; in the data, active means inhibition above about 30%; inactive means the rest.

SMILES	Mtb betalactam	RecA intein inh	CCHF vOTU inh-1	Rv3671c inh	Mtb UGM inh	CCHF vOTU inh-2
O=C(NCc1ccc(OC(F)(F)F)cc1)C1CC(c2ccccc2C(F)(F)F)=NO1 (stereo unspecified)	i	i	37	i	i	i
COC(=O)[C@]12C[C@H](CC(=O)NCc3cccc(C(F)(F)F)c3)C(=O)N(Cc3ccc4c(c3)OCO4)C1=C[C@H](C(C)C)O[C@@H]2C1CC1	nt	nt	i	nt	nt	nt
COCCn1c(-c2ccc(Cl)cc2)cnc1SCC(=O)NCCc1ccc(OC)c(OC)c1	i	i	30	i	i	i
COc1ccc(S[C@]2(C(=O)N3CCOCC3)CC(=O)N(c3ccccc3)[C@@H]2c2ccc(OC)cc2)cc1	nt	nt	i	nt	nt	nt
COC(=O)CSc1nnc(C)c(=O)[nH]1	i	i	i	i	i	nt
O=C(NC1CCC1)c1ccc(C#CC2CC2)c[n+]1[O-]	nt	nt	i	nt	nt	nt
CC(C)(C)OC(=O)[C@H](Cc1ccccc1)NC(=O)c1[nH]cnc1C(=O)Nc1ccc(Cl)cc1	i	i	31	i	i	i
O=C(c1ccc2c(c1)OCO2)N1CCC(Oc2cccnc2)CC1	nt	nt	i	nt	nt	nt
C(#CC1=CCCCC1)CNCc1ccccc1	nt	nt	i	nt	nt	nt
Cc1cc(-c2cc(C)c(N)cc2C)c(C)cc1N	nt	nt	i	nt	nt	nt
C=C(C)COc1ccc(-c2nc(N)ncc2-c2ccc(OC)cc2)c(O)c1	nt	i	30	nt	nt	i
CCCCCCCCC(=O)NC(NC(=S)N1CCOCC1)C(Cl)(Cl)Cl (stereo unspecified)	i	i	36	i	i	i
COC(=O)[C@]12C[C@H](CC(=O)N3CCC(c4ccccc4)CC3)C(=O)N(Cc3cccc4ccccc34)C1=C[C@H](COCc1ccccc1)O[C@@H]2C	nt	nt	i	nt	nt	nt
CCOc1ccc(C2C(C(=O)c3ccc(C)o3)=C(O)C(=O)N2c2nc(C)c(C(=O)OC)s2)cc1 (stereo unspecified)	i	i	i	i	i	nt
CN=C(Nc1cccnc1)c1cccc(C(F)(F)F)c1	i	i	49.4	i	i	i
COc1ccc(OCCn2cc(/C=N/NC(=O)c3ccncc3)c3ccccc32)cc1	i	i	i	i	i	nt
C#CCNC(=O)C[C@H]1C[C@@]2(C(=O)OC)C(=C[C@H](C(C)C)O[C@@H]2C2CC2)N(CCCCCCCC)C1=O	nt	nt	39	nt	nt	i
CCc1c(C(=O)N/N=C/c2ccsc2)csc1C	i	i	30	i	i	i
CCN(CC)C(=O)CN(c1cc2c(cc1OC)oc1ccccc12)S(=O)(=O)c1ccc(C)cc1	i	i	30	i	i	i
O=C(CSc1ccc(Br)c2cccc(Cl)c12)Nc1ccc(S(=O)(=O)Nc2nccs2)cc1	i	i	36	i	i	i
O=c1[nH]c(=S)[nH]c2c1C(c1ccc(Br)cc1)c1c([nH]c(=S)[nH]c1=O)O2	i	i	43	i	i	41
Cc1cc(C)cc(NC(=O)CN(C)CC(=O)N(CC(C)C)c2c(N)n(CC(C)C)c(=O)[nH]c2=O)c1	i	nt	35	i	i	i
COc1cc(C2C(C#N)=C(N)OC3=C2C(=O)CCC3)ccc1OC(=O)N1CCOCC1 (stereo unspecified)	i	i	i	i	i	nt
O=C(COC(=O)c1ccc([N+](=O)[O-])s1)Nc1ccc(F)cc1	i	nt	82.1	i	i	72.2
CC1OC2CC(=O)OC2C2=C1C(=O)c1c(O)cccc1C2=O (stereo unspecified)	nt	nt	98	nt	nt	91
SMILES	Mtb betalactam	RecA intein inh	CCHF vOTU inh-1	Rv3671c inh	Mtb UGM inh	CCHF vOTU inh-2
Cc1ccc(NN=C2c3ccccc3-c3ccccc32)cc1	i	i	35	i	i	i
CN(CCO)c1cccc2c1S(=O)(=O)N(Cc1cn(Cc3cccc(F)c3)nn1)Cc1ccccc1O2	nt	nt	i	nt	nt	nt
O=c1oc2ccccc2c(O)c1C(c1ccc([N+](=O)[O-])cc1)c1c(O)c2ccccc2oc1=O	nt	i	i	nt	nt	nt
COc1ccc(C2C(C(=O)Nc3ccc(F)cc3F)CCC(=O)N2c2ccc(OC)cc2)cc1 (stereo unspecified)	nt	nt	i	nt	nt	nt
O=C(Nc1cccc2ccccc12)C1CCN(C(=O)NCc2ccccc2)CC1	i	i	35	i	i	i
CCCCC[C@@H]1C=C(C(=O)O)[C@H](c2cccc(C)c2)N1S(=O)(=O)c1ccc(C)cc1	i	nt	32	i	i	i
COc1ccc(CCNC(=O)CSCc2ccc(Cl)cc2)cc1OC	i	i	i	i	i	nt
CC1=NN(c2ccccc2)C(=O)C1=Cc1ccccc1	nt	nt	i	nt	nt	nt
CC(C)C[C@@H](CN1CCC[C@@H]1CN1C(=S)NC[C@@H]1Cc1ccc(O)cc1)N1C[C@H](Cc2ccc(O)cc2)N(CC2CCCCCC2)C1=S	nt	nt	32	nt	nt	i
Cn1c(=O)c2c(ncn2CC(=O)OCC(=O)c2ccc(Cl)cc2)n(C)c1=O	i	i	i	i	i	nt
O=C(NCc1ccncc1)C1Cc2c(-c3ccccc3Oc3ccccc3)ccnc2O1 (stereo unspecified)	nt	nt	32	nt	nt	i
Cc1c(C(=O)O)cccc1-c1ccc(C=O)o1	i	i	36	i	i	i
CN(C(=O)CNC(=O)c1ccccc1OCC(=O)Nc1ccc(Br)cc1)c1ccccc1	nt	nt	i	nt	nt	nt
CCc1cc(C(=O)c2ccc(OC)cc2)c(NC(=O)CCC(=O)O)s1	i	i	i	i	i	nt
CCC(Sc1nc2ccsc2c(=O)n1Cc1ccc(C(=O)O)cc1)C(=O)Nc1ccc(C)c(Cl)c1 (stereo unspecified)	i	i	31	i	i	i
Oc1c(N=Nc2nn[nH]n2)ccc2ccccc12	nt	nt	98	nt	nt	84
CN(CCCOC(=O)c1cc2ccccc2o1)C1CN(Cc2cn(Cc3ccccc3C(F)(F)F)nn2)S(=O)(=O)C1 (stereo unspecified)	nt	nt	i	nt	nt	nt
COc1ccc(-n2c(SCc3nc4ccccc4[nH]3)nc3ccccc3c2=O)cc1	nt	nt	i	nt	nt	nt
CCCCNC(=O)C[C@H]1C[C@@]2(C(=O)OC)C(=C[C@H](C(C)C)O[C@@H]2C2CC2)N(Cc2cccc3ccccc23)C1=O	nt	nt	i	nt	nt	nt
Cc1nc2c(nc1C)C(=O)c1ccccc1C2=O	nt	nt	32	nt	nt	i
Cc1ccc(S(=O)(=O)NC(=O)Cn2nnc(-c3ccccc3)c2COc2ccc3ccccc3c2)cc1	nt	nt	33.7	nt	nt	i
Cc1ccc(NC(=O)c2ccccc2NS(=O)(=O)c2ccc(Cl)s2)cc1S(=O)(=O)N1CCOCC1	i	i	30.7	i	i	i
Cn1c(N)c(C(=O)COC(=O)c2ccc(Br)o2)c(=O)n(C)c1=O	i	i	i	i	i	nt
O=C(NCc1ccc(F)c(F)c1)C1CCCN(c2nc3ccccc3o2)C1 (stereo unspecified)	nt	nt	i	nt	nt	nt
CCOC(=O)C1=CCN(S(=O)(=O)c2ccc(Br)cc2)C1c1cccc(Br)c1 (stereo unspecified)	nt	nt	i	nt	nt	nt
SMILES	Mtb betalactam	RecA intein inh	CCHF vOTU inh-1	Rv3671c inh	Mtb UGM inh	CCHF vOTU inh-2
Nc1c(-c2ccccc2)c(CSc2nc3ccccc3[nH]2)nn1-c1ccc(Cl)cc1	i	i	i	i	i	nt
COc1cc(/C=C(\C(=O)O)c2ccc(S(=O)(=O)N3CCCC3)s2)ccc1OCCC(C)C	nt	nt	32	nt	nt	i
O=C(c1ccc(C#Cc2ccccc2)cc1)N1CCC(O)CC1	nt	nt	i	nt	nt	nt
COc1ccc(C(=O)CSc2nnc(-c3n[nH]c4c3CCC4)n2N)cc1OC	nt	nt	i	nt	nt	nt
CN1CCN(CC(=O)N2N=C(c3cccs3)CC2c2ccco2)CC1 (stereo unspecified)	i	i	i	i	i	nt
O=C(O)C1=CCC(c2ccc(Cl)c(Cl)c2)N(S(=O)(=O)c2ccc(F)cc2)C1c1cccc(F)c1 (stereo unspecified)	nt	nt	37	nt	nt	i
CCN(CC)S(=O)(=O)c1cccc(C(=O)Nc2nnc(C)s2)c1	i	i	31	i	i	i
